Measurements published in the supplement of paper PMC12669032.

How the values were obtained:
Assay in all cases: growth AUC relative to DMSO control (median of replicates) (fraction); higher = more growth (less inhibition), active = hit call of the paper
Details in all cases: 20 µM; 24 h;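 active = AUC reduced over 20% with Padj below 0.05 in at least 2 of 3 replicates; inactive = otherwise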
Akkermansia muciniphila = test system: Akkermansia muciniphila
Outline: (§1)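 Three biological replicates, each grown on a separate day, were combined as a median for every value. In each, a gut bacterial monoculture in mGAM started at OD600 0.05 and grew anaerobically at 37 °C with 20 µM compound (1% DMSO), with OD600 read hourly over 24 h. Area under the growth curve was normalised against the plate median of solvent-only wells, or against row and column medians on the industrial chemical plate, after the minimum OD was set to 0.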

Bacteroides caccae = test system: Bacteroides caccae
Outline: as §1

Bacteroides clarus = test system: Bacteroides clarus
Outline: as §1

Bacteroides dorei = test system: Bacteroides dorei
Outline: as §1

Bacteroides stercoris = test system: Bacteroides stercoris
Outline: as §1

[1] = test system: Bacteroides thetaiotaomicron
Outline: as §1

Bacteroides uniformis = test system: Bacteroides uniformis
Outline: as §1

[2] = test system: Bifidobacterium longum subsp. longum
Outline: as §1

Clostridium difficile = test system: Clostridium difficile
Outline: as §1

Collinsella aerofaciens = test system: Collinsella aerofaciens
Outline: as §1

Measured: growth AUC

CCNc1nc(NC(C)C)nc(SC)n1
inactive: Akkermansia muciniphila 0.916 | Bacteroides caccae 0.959 | Bacteroides clarus 0.997 | Bacteroides dorei 0.976 | Bacteroides stercoris 1.19 | [1] 0.985 | Bacteroides uniformis 1 | [2] 0.988 | Clostridium difficile 0.999 | Collinsella aerofaciens 0.983

O=[N+]([O-])c1ccc(O)c([N+](=O)[O-])c1
inactive: Akkermansia muciniphila 1.07 | Bacteroides caccae 0.987 | Bacteroides clarus 0.939 | Bacteroides dorei 0.98 | Bacteroides stercoris 0.867 | [1] 0.889 | Bacteroides uniformis 0.946 | [2] 1 | Clostridium difficile 0.973 | Collinsella aerofaciens 0.992

CCOP(=S)(OCC)SCCS(=O)CC (stereo not given)
inactive: Akkermansia muciniphila 1.04 | Bacteroides caccae 1.02 | Bacteroides clarus 0.979 | Bacteroides dorei 0.985 | Bacteroides stercoris 1.02 | [1] 1.02 | Bacteroides uniformis 1.05 | [2] 1 | Clostridium difficile 0.967 | Collinsella aerofaciens 1

O=C(O)C(Cl)Cl
inactive: Akkermansia muciniphila 0.875 | Bacteroides caccae 0.977 | Bacteroides clarus 0.966 | Bacteroides dorei 1.02 | Bacteroides stercoris 0.994 | [1] 0.999 | Bacteroides uniformis 1.01 | [2] 1.01 | Clostridium difficile 1 | Collinsella aerofaciens 0.981

ClC1=C(Cl)[C@]2(Cl)[C@@H]3[C@@H]4C[C@@H]([C@H]5O[C@@H]45)[C@@H]3[C@@]1(Cl)C2(Cl)Cl
inactive: Akkermansia muciniphila 0.945 | Bacteroides caccae 0.98 | Bacteroides clarus 1.01 | Bacteroides dorei 1 | Bacteroides stercoris 0.947 | [1] 0.967 | Bacteroides uniformis 0.979 | [2] 1.02 | Clostridium difficile 0.973 | Collinsella aerofaciens 0.989

CCOC(=O)OC1=C(c2cc(C)ccc2C)C(=O)NC12CCC(OC)CC2 (stereo not given)
inactive: Akkermansia muciniphila 0.953 | Bacteroides caccae 1 | Bacteroides clarus 0.995 | Bacteroides dorei 0.996 | Bacteroides stercoris 1.04 | [1] 0.971 | Bacteroides uniformis 0.982 | [2] 0.996 | Clostridium difficile 0.977 | Collinsella aerofaciens 0.997

ClC1=C(Cl)C2(Cl)C3C(Cl)C=CC3C1(Cl)C2(Cl)Cl (stereo not given)
inactive: Akkermansia muciniphila 1.1 | Bacteroides caccae 1.01 | Bacteroides clarus 1.01 | Bacteroides dorei 0.958 | Bacteroides stercoris 1.08 | [1] 0.99 | Bacteroides uniformis 0.983 | [2] 0.932 | Clostridium difficile 0.963 | Collinsella aerofaciens 0.951

C=CCC1=C(C)C(OC(=O)C2C(C=C(C)C)C2(C)C)CC1=O (mixture of isomers)
inactive: Akkermansia muciniphila 1.05 | Bacteroides caccae 0.96 | Bacteroides clarus 1.04 | Bacteroides dorei 0.962 | Bacteroides stercoris 0.924 | [1] 0.972 | Bacteroides uniformis 0.936 | [2] 0.96 | Clostridium difficile 0.962 | Collinsella aerofaciens 0.941

Cc1cccc(C)c1N
inactive: Akkermansia muciniphila 0.917 | Bacteroides caccae 1.04 | Bacteroides clarus 0.973 | Bacteroides dorei 1.01 | Bacteroides stercoris 1.03 | [1] 1.04 | Bacteroides uniformis 1.06 | [2] 1.04 | Clostridium difficile 0.997 | Collinsella aerofaciens 0.985

Nc1ccc(Cl)cc1Cl
inactive: Akkermansia muciniphila 1.06 | Bacteroides caccae 1 | Bacteroides clarus 1.01 | Bacteroides dorei 1.02 | Bacteroides stercoris 0.97 | [1] 1.03 | Bacteroides uniformis 0.993 | [2] 1.04 | Clostridium difficile 1.03 | Collinsella aerofaciens 1.04

COCC(=O)N(c1c(C)cccc1C)[C@@H](C)C(=O)OC
inactive: Akkermansia muciniphila 1.19 | Bacteroides caccae 0.953 | Bacteroides clarus 0.968 | Bacteroides dorei 0.922 | Bacteroides stercoris 1 | [1] 1.04 | Bacteroides uniformis 0.981 | [2] 1.04 | Clostridium difficile 1.04 | Collinsella aerofaciens 0.973

CC(=O)CC(c1ccc(Cl)cc1)c1c(O)c2ccccc2oc1=O (stereo not given)
inactive: Akkermansia muciniphila 0.928 | Bacteroides caccae 0.939 | Bacteroides clarus 0.873 | Bacteroides dorei 0.958 | Bacteroides stercoris 0.91 | [1] 0.938 | [2] 0.939 | Clostridium difficile 1.04 | Collinsella aerofaciens 1.01
active: Bacteroides uniformis 0.777

N#Cc1nn(-c2c(Cl)cc(C(F)(F)F)cc2Cl)c(N)c1S(=O)(=O)C(F)(F)F
inactive: Akkermansia muciniphila 1.09 | Bacteroides caccae 0.823 | Bacteroides clarus 0.966 | Bacteroides dorei 0.961 | Bacteroides stercoris 1.16 | [1] 0.996 | Bacteroides uniformis 0.961 | [2] 0.936 | Clostridium difficile 0.866 | Collinsella aerofaciens 1.03

COP(=S)(NC(C)C)Oc1ccc(C)cc1[N+](=O)[O-] (stereo not given)
inactive: Akkermansia muciniphila 0.926 | Bacteroides caccae 0.974 | Bacteroides clarus 0.977 | Bacteroides dorei 0.982 | Bacteroides stercoris 1.09 | [1] 0.964 | Bacteroides uniformis 0.956 | [2] 1.04 | Clostridium difficile 1.08 | Collinsella aerofaciens 1.05

CCCCNC(=O)n1c(NC(=O)OC)nc2ccccc21
inactive: Akkermansia muciniphila 1.04 | Bacteroides caccae 0.999 | Bacteroides clarus 0.979 | Bacteroides dorei 1 | Bacteroides stercoris 1.01 | [1] 0.999 | Bacteroides uniformis 1.02 | [2] 0.984 | Clostridium difficile 0.955 | Collinsella aerofaciens 0.993

CP(=O)(O)CCC(N)C(=O)[O-].[NH4+] (stereo not given)
inactive: Akkermansia muciniphila 1.08 | Bacteroides caccae 1.04 | Bacteroides clarus 1.03 | Bacteroides dorei 0.977 | Bacteroides stercoris 1.2 | [1] 1 | Bacteroides uniformis 1.02 | [2] 1.02 | Clostridium difficile 1.01 | Collinsella aerofaciens 1.02

CNc1nc(C)c(C)c(OC(=O)N(C)C)n1
inactive: Akkermansia muciniphila 0.975 | Bacteroides caccae 0.99 | Bacteroides clarus 0.953 | Bacteroides dorei 1.02 | Bacteroides stercoris 0.963 | [1] 0.986 | Bacteroides uniformis 1.04 | [2] 1.04 | Clostridium difficile 0.987 | Collinsella aerofaciens 0.994

CC(C)Oc1cc(-n2nc(C(C)(C)C)oc2=O)c(Cl)cc1Cl
inactive: Akkermansia muciniphila 1.21 | Bacteroides caccae 0.984 | Bacteroides clarus 0.942 | Bacteroides dorei 0.982 | Bacteroides stercoris 0.884 | [1] 0.987 | Bacteroides uniformis 0.898 | [2] 0.962 | Clostridium difficile 0.932 | Collinsella aerofaciens 0.921

Oc1ccccc1Cl
inactive: Akkermansia muciniphila 0.985 | Bacteroides caccae 1.01 | Bacteroides clarus 0.993 | Bacteroides dorei 1.01 | Bacteroides stercoris 1.05 | [1] 0.983 | Bacteroides uniformis 0.988 | [2] 0.99 | Clostridium difficile 0.995 | Collinsella aerofaciens 1

CCS(=O)(=O)c1cccnc1S(=O)(=O)NC(=O)Nc1nc(OC)cc(OC)n1
inactive: Akkermansia muciniphila 0.976 | Bacteroides caccae 1.01 | Bacteroides clarus 0.983 | Bacteroides dorei 0.993 | Bacteroides stercoris 0.963 | [1] 0.981 | Bacteroides uniformis 0.974 | [2] 0.995 | Clostridium difficile 0.942 | Collinsella aerofaciens 1

CCCCCCCCn1sccc1=O
active: Bacteroides clarus 0.442 | [1] 0.689 | [2] 0.571 | Collinsella aerofaciens 0.776
inactive: Akkermansia muciniphila 1.04 | Bacteroides caccae 0.924 | Bacteroides dorei 0.912 | Bacteroides stercoris 0.995 | Bacteroides uniformis 0.731 | Clostridium difficile 0.848

N#Cc1c(O)c(Cl)c(Cl)c(C#N)c1Cl
active: Bacteroides uniformis 0.784
inactive: Akkermansia muciniphila 1.02 | Bacteroides caccae 0.98 | Bacteroides clarus 0.979 | Bacteroides dorei 0.969 | Bacteroides stercoris 0.979 | [1] 0.995 | [2] 1.02 | Clostridium difficile 1.02 | Collinsella aerofaciens 0.985

CCc1ccc(C(=O)NN(C(=O)c2cc(C)cc(C)c2)C(C)(C)C)cc1
inactive: Akkermansia muciniphila 0.924 | Bacteroides caccae 1.03 | Bacteroides clarus 0.993 | Bacteroides dorei 0.987 | Bacteroides stercoris 0.875 | [1] 0.976 | Bacteroides uniformis 0.955 | [2] 0.911 | Clostridium difficile 0.965 | Collinsella aerofaciens 1

COCCN(C(=O)CCl)c1c(C)cccc1C
inactive: Akkermansia muciniphila 0.91 | Bacteroides caccae 0.969 | Bacteroides clarus 0.967 | Bacteroides dorei 1.02 | Bacteroides stercoris 0.967 | [1] 0.989 | Bacteroides uniformis 0.973 | [2] 0.851 | Clostridium difficile 1 | Collinsella aerofaciens 1.02

Clc1c(Cl)c(Cl)c(Cl)c(Cl)c1Cl
inactive: Akkermansia muciniphila 0.994 | Bacteroides caccae 1.01 | Bacteroides clarus 1 | Bacteroides dorei 1.04 | Bacteroides stercoris 1.08 | [1] 1 | Bacteroides uniformis 0.992 | [2] 0.981 | Clostridium difficile 1 | Collinsella aerofaciens 1.06

CC(C)N(C(=O)SCC(Cl)=C(Cl)Cl)C(C)C
inactive: Akkermansia muciniphila 1.26 | Bacteroides caccae 1 | Bacteroides clarus 1.02 | Bacteroides dorei 0.955 | Bacteroides stercoris 0.955 | [1] 0.999 | Bacteroides uniformis 0.989 | [2] 1.01 | Clostridium difficile 0.994 | Collinsella aerofaciens 0.953

CCCCc1c(C)nc(NCC)nc1OS(=O)(=O)N(C)C
inactive: Akkermansia muciniphila 1.07 | Bacteroides caccae 1.01 | Bacteroides clarus 0.967 | Bacteroides dorei 0.909 | Bacteroides stercoris 0.895 | [1] 0.944 | Bacteroides uniformis 0.901 | [2] 0.996 | Clostridium difficile 1.01 | Collinsella aerofaciens 0.977

Cc1cc(Cl)ccc1N=CN(C)C.Cl
inactive: Akkermansia muciniphila 1.06 | Bacteroides caccae 0.997 | Bacteroides clarus 1.01 | Bacteroides dorei 1.03 | Bacteroides stercoris 0.972 | [1] 1.01 | Bacteroides uniformis 0.982 | [2] 1.03 | Clostridium difficile 1.04 | Collinsella aerofaciens 0.978

CNC(=O)O/N=C/C(C)(C)SC
inactive: Akkermansia muciniphila 0.909 | Bacteroides caccae 1.03 | Bacteroides clarus 0.993 | Bacteroides dorei 1.03 | Bacteroides stercoris 0.943 | [1] 0.987 | Bacteroides uniformis 1.01 | [2] 0.957 | Clostridium difficile 0.979 | Collinsella aerofaciens 1.04

C=CCC1=C(C)C(OC(=O)[C@@H]2[C@@H](C=C(C)C)C2(C)C)CC1=O (stereo not given in full)
inactive: Akkermansia muciniphila 1.01 | Bacteroides caccae 0.983 | Bacteroides clarus 1.02 | Bacteroides dorei 1.05 | Bacteroides stercoris 1.08 | [1] 0.96 | Bacteroides uniformis 1.01 | [2] 1 | Clostridium difficile 1.04 | Collinsella aerofaciens 1.03

Cc1c(F)c(F)c(COC(=O)[C@@H]2[C@H](/C=C(\Cl)C(F)(F)F)C2(C)C)c(F)c1F (mixture of isomers)
inactive: Akkermansia muciniphila 0.937 | Bacteroides caccae 0.943 | Bacteroides clarus 0.993 | Bacteroides dorei 0.935 | Bacteroides stercoris 0.981 | [1] 0.989 | Bacteroides uniformis 1.01 | [2] 0.997 | Clostridium difficile 1 | Collinsella aerofaciens 0.976

CCNc1nc(NCC)nc(SC)n1
inactive: Akkermansia muciniphila 1.14 | Bacteroides caccae 0.946 | Bacteroides clarus 1.02 | Bacteroides dorei 0.994 | Bacteroides stercoris 1.26 | [1] 0.955 | Bacteroides uniformis 1 | [2] 1.08 | Clostridium difficile 0.981 | Collinsella aerofaciens 0.996

COC(=O)c1ccccc1S(=O)(=O)NC(=O)N(C)c1nc(C)nc(OC)n1
inactive: Akkermansia muciniphila 0.981 | Bacteroides caccae 0.984 | Bacteroides clarus 0.979 | Bacteroides dorei 0.984 | Bacteroides stercoris 1.05 | [1] 0.99 | Bacteroides uniformis 1 | [2] 1.01 | Clostridium difficile 0.984 | Collinsella aerofaciens 1.03

Oc1cc(Cl)c(Cl)cc1Cl
inactive: Akkermansia muciniphila 0.97 | Bacteroides caccae 0.934 | Bacteroides clarus 0.945 | Bacteroides dorei 0.936 | Bacteroides stercoris 0.913 | [1] 0.986 | Bacteroides uniformis 0.992 | [2] 1.02 | Clostridium difficile 0.929 | Collinsella aerofaciens 0.922

CN(C)C(CSS(=O)(=O)c1ccccc1)CSS(=O)(=O)c1ccccc1
inactive: Akkermansia muciniphila 1.14 | Bacteroides caccae 0.966 | Bacteroides clarus 0.999 | Bacteroides dorei 1.01 | Bacteroides stercoris 1.01 | [1] 1.06 | Bacteroides uniformis 1.06 | [2] 1.02 | Clostridium difficile 0.901 | Collinsella aerofaciens 0.938

ClC1=C(Cl)C2(Cl)C3COCC3C1(Cl)C2(Cl)Cl (stereo not given)
active: Akkermansia muciniphila 0.531
inactive: Bacteroides caccae 0.91 | Bacteroides clarus 1.11 | Bacteroides dorei 0.925 | Bacteroides stercoris 1.05 | [1] 0.871 | Bacteroides uniformis 0.916 | [2] 0.918 | Clostridium difficile 0.966 | Collinsella aerofaciens 1.02
